Screens deposited in PubChem by National Center for Advancing Translational Sciences (NCATS).
BAZ2B block: qHTS Assay for Inhibitors of BAZ2B; AID 504333, 2011; AlphaScreen BAZ2B-H3K14Ac peptide displacement; Potency, µM (titrated, usually from 114 µM), inactives show top-dose activity change, negative = inhibition, most hits filed as inhibitors; Bromodomain adjacent to zinc finger domain protein 2B (Homo sapiens), Q9UIF8; hit rate 4.4% among 360,000; note: potency is the fitted concentration of half-maximal effect; % is set by controls: 0 for no effect and ±100 for the full control effect; nearly all actives have a fitted effect of over 60% in size
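AlphaScreen displacement: compounds (up to 110uM) incubated 30 min at room temperature with a preformed 50 nM BAZ2B/50 nM biotinylated H3K14Ac peptide complex in PBS pH 7.4 with Tween-20. Donor and acceptor beads at 10 ug/mL final added, 20 min light-protected before reading.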
G9a block: qHTS Assay for Inhibitors of Histone Lysine Methyltransferase G9a | hit rate 8.8% among 350,000 | AID 504332, 2011 | Potency, µM (highest dose often 102 µM), for inactives: at the top dose activity, negative = inhibition, hits mostly inhibitors | G9a H3K9 monomethylation, AlphaScreen, 2 h | Histone-lysine N-methyltransferase EHMT2 (Homo sapiens), Q96KQ7; note: potency is the fitted concentration of half-maximal effect; % is set by controls: 0 for no effect and ±100 for the full control effect; nearly all actives have a fitted effect of over 75% in size
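Step 1: enzyme (final 20 nM) with compound, 15 min RT. Step 2: substrate peptide 500 nM and SAM 20 uM, 2 h RT. Step 3: anti-H3K9me1 antibody and AlphaScreen beads, 10 min, then plate read.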
HP1b binding inh: HTS for Inhibitors of HP1-beta Chromodomain Interactions with Methylated Histone Tails. hit rate 0.56% among 390,000. AlphaScreen HP1-beta / biotin-H3K9me3 peptide binding. Chromobox protein homolog 1 (Homo sapiens), P83916. Potency, µM (series often up to 114 µM), inactives show at the highest dose activity change, negative = inhibition, hits mostly inhibitors; note: potency is the fitted concentration of half-maximal effect; nearly all actives have a fitted effect of over 70% in size
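AlphaScreen: HP1-beta (50 nM) preformed 30 min with biotin-H3(1-18)K9me3 peptide (50 nM) in PBS pH 7.4, 0.01% Tween-20. Compound added for 30 min at RT, then streptavidin donor/nickel chelate acceptor beads (10 ug/mL) for 30 min.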
CtBP-E1A blk: qHTS Assay for Inhibitors of the CtBP/E1A Interaction; activity change, % (test concentration not listed); hit rate 0.49% among 340,000; CtBP / adenovirus E1A interaction (AlphaScreen); AlphaScreen GST-E1A/His-CtBP binding, 1536-well; stronger effect = lower value; AID 651724, 2012; in the data active = activity change below about -65%; inconclusive = mostly about -30% to -63%; note: % is set by controls: 0 for no effect and ±100 for the full control effect
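Protein mix (5X: 125 nM each GST-E1A, His-CtBP) was incubated with pinned compound 2 h at 37 deg C in dark, in 50 mM Tris pH 8.0 buffer with 300 mM NaCl. Glutathione donor and nickel acceptor beads followed; AlphaScreen signal read after 1 h.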
JMJD2A Tudor inh: qHTS Assay for Inhibitors of JMJD2A-Tudor Domain | Lysine-specific demethylase 4A (Homo sapiens), O75164 | AID 504339, 2011 | Potency, µM (doses to about 114 µM), inactives show at the highest dose activity change, negative = inhibition, actives largely listed as inhibitors | AlphaScreen JMJD2A-Tudor / H3K4me3 peptide binding | hit rate 4.4% among 390,000; note: potency is the fitted concentration of half-maximal effect; % is set by controls: 0 for no effect and ±100 for the full control effect; nearly all actives have a fitted effect of over 50% in size
Six1-Eya2 blk: qHTS Assay for Inhibitors of the Six1/Eya2 Interaction | activity change, % (no concentration beside the values) | AID 651725, 2012 | AlphaScreen GST-Six1/His-Eya2 binding, biochemical; stronger effect = lower value | Homeobox protein SIX1 (Homo sapiens) + Protein phosphatase EYA2 (Homo sapiens), … | hit rate 0.56% among 360,000; in the data active = activity change below about -65%; inconclusive = mostly about -30% to -63%; note: % is set by controls: 0 for no effect and ±100 for the full control effect
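AlphaScreen luminescence read after one hour at 37 °C in darkness. Pin-transferred compounds met GST-Six1 and His-Eya2 protein (5X stock 250 nM/500 nM) plus glutathione donor and Ni-chelate acceptor beads (5X, 50 ug/mL).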
An asterisk follows results filed as active; ? = inconclusive; . = no result given; [ ] = remark or other dose. Hits are enriched below; roughly 10% of the tested compounds scored in any of these assays. Unless noted, calls come from the whole dose curve; as a rule, active = well fitted inhibition curve with a large enough effect; inconclusive = small, poorly fitted or top-dose-only effect; inactive = no such curve, though single readings can be large or run the other way.

SMILES	BAZ2B block	G9a block	HP1b binding inh	CtBP-E1A blk	JMJD2A Tudor inh	Six1-Eya2 blk
CC1(C)OC(=O)N(CCC(=O)Nc2cccc(F)c2)C1(C)O (centres undefined)	15%	7%	44%	9	-5%	-1
O=C(Cn1cc(S(=O)(=O)Cc2ccccc2F)c2ccccc21)N1CCOCC1	-18%	22µM*	45%	4	-12%	2
CCCC[n+]1c(C)sc2ccc(C)cc21	-15%	-48%	66%	0	-17%	0
COc1ccc(N2CCN(CC(O)COCCOc3ccc(Br)cc3)CC2)cc1 (centres undefined)	45µM*	10µM*	10%	-1	-20%	-9
CCOC(=O)c1cc2occc2n1CC(=O)N1CCCc2ccccc21	79µM*	?	-29%	-15	?	-7
CCN(CC)c1nc(-c2nn[nH]n2)nc(N(CC)CC)n1	4%	?	23%	-1	89µM*	0
CSc1ccc(CNc2ccc(Cl)cc2)cc1	13%	.	51%	-5	13%	-2
COc1ccc(Cc2nn3c(Cn4nnc5ccccc54)nnc3s2)cc1	-38%	1.6µM*	?	-3	89µM*	2
CCOC(=O)c1cnc2c(ccc3ccccc32)c1Nc1cccc(C(F)(F)F)c1	4%	12%[59 µM]	39%	.	-2%	.
C#CCSc1nc(-c2cccs2)ccc1C#N	73%	21%[12.7 µM]	50%	6	41%	34
COc1ccc(NC(=O)C2CC(=O)N(c3ccc(C)cc3)C2)cc1S(=O)(=O)N1CCCCC1 (centres undefined)	.	.	.	-4	.	6
C#Cc1cccc(NC(=O)C2CCN(C(C)=O)CC2)c1	5%	-7%	32%	4	-5%	3
C=CCc1c(C)nc2nc(SCC(=O)Nc3ccccc3CC)nn2c1C	3%	-1%[59 µM]	39%	.	-4%	.
C#CCOc1ccccc1/C=N/NC(=O)c1ccccc1OCc1ccccc1	-8%	.	50%	-4	-4%	-4
O=C(OCc1ccccc1)N1C=CCC[C@@H]1c1c(Cl)cccc1Br	.	.	.	31	.	9
Cc1nc(N2CCN(c3ccccc3O)CC2)c2c(-c3ccccc3)csc2n1	40µM*	?	?	-6	?	-10
O=C(NCc1ccccc1Cl)c1ccc2nc([C@@H]3O[C@H](CO)[C@@H](O)[C@H]3O)[nH]c2c1	.	.	.	28	.	16
O=C(NCc1ccc(F)cc1)c1ccc(CS(=O)(=O)c2ccc(Cl)cc2)o1	-7%	-1%[59 µM]	57%	.	0%	.
COCCCNC(=O)c1c(NC(=O)Cc2coc3cc(C)ccc23)sc2c1CCCC2	-3%	-6%[59 µM]	46%	.	-8%	.
COc1ccccc1C(=O)NNC(=O)C(=O)NCc1ccccc1	-34%	28µM*	23%	4	?	3
C#CCOCCOCCOCCNc1nc(N2CCN(C(=O)[C@H]([C@@H](C)CC)n3cc([C@@H](N)CC(C)C)nn3)CC2)nc(N2CCN(C(=O)[C@H](CCCCN)n3cc([C@@H](N)CO)nn3)CC2)n1	79µM*	?	30%	-14	79µM*	-6
CCCn1c(CCC(=O)O)ccc1-c1ccccc1	-1%	5%[59 µM]	?	-1	35µM*	-2
FC(F)(F)c1ccccc1NC(=S)N/N=C1\CC2CC=CC12 (centres undefined)	71µM*	18µM*	?	-1	-37%	-1
CCCCn1c(SCc2c(C)noc2C)nc2cc(S(N)(=O)=O)ccc21	0%	50µM*	34%	4	-6%	-4
Cc1ccc(C(=O)N/C(=C/C=C\c2ccccc2)C(=O)NCc2ccco2)cc1	-37%	45µM*	4%	-9	-27%	-9
SMILES	BAZ2B block	G9a block	HP1b binding inh	CtBP-E1A blk	JMJD2A Tudor inh	Six1-Eya2 blk
Cc1cccc(C2N(c3nccs3)C(=O)C3CCCN32)c1 (centres undefined)	?	7.9µM*	36%	12	-26%[57.1 µM]	-5
Nc1nc(NCc2cccc(Cl)c2)c2[nH]cnc2n1	.	.	44%	.	-23%	.
O=C(CSc1nc2c([nH]c3ccccc32)c(=O)n1-c1ccccc1)Nc1cccc(C(F)(F)F)c1	-2%	10%[59 µM]	17%[57 µM]	.	-22%	.
COc1ccc(-c2c(C)nn3c(C(F)(F)F)cc(-c4ccc(Br)cc4)nc23)cc1	?	?	-9%	.	?	.
Cc1ccccc1NC(=O)NC1(C(=O)N2CCN(C)CC2)CCCCC1	8%	15%	19%	2	-4%	3
COc1ccccc1-c1nc(C#N)c(NCc2ccc(F)cc2)o1	50µM*	?	?	-13	-34%	-16
C#CCOCCOCCOCCNc1nc(N2CCN(C(=O)CCCCCCCCCCNC(=O)[C@H](CCCCN)n3cc(CCO)nn3)CC2)nc(N2CCN(C(=O)CCCCCCCCCCNC(=O)[C@H](CCCCN)n3cc(CCCC(=O)O)nn3)CC2)n1	-27%	-7%[2.33 µM]	15%	-4	-35%	0
COc1ccc(/C=C/C(=O)NC(=S)NNC(=O)c2ccco2)cc1	9%	13µM*	23%	-21	-11%	-19
CC1CCc2[nH]c3ccc(C(=O)N4CCCC(C(F)(F)F)C4)cc3c2C1 (centres undefined)	32µM*	35µM*	-4%	-1	?	-17
COc1ccc(C2=Nc3nc(-c4ccccc4)cn3C(c3ccc(OC)cc3)C2)cc1 (centres undefined)	-2%	22µM*	40%	.	-17%	-1
O=C(CCCN1C(=O)/C(=C\c2cccs2)SC1=S)Nc1ccccn1	?	?	?	-2	?	-10
C/C(=N\Nc1ccc(Cl)c(C(=O)O)c1)c1cccc([N+](=O)[O-])c1	-33%	16µM*	51%	.	-22%	12
N=c1oc2ccc3ccccc3c2cc1C(N)=S	-32%	20µM*	-8%	.	-26%	-15
Cc1ccc(S(=O)(=O)N2CN(CC3CCCO3)c3nc4ccccc4nc32)c(C)c1 (centres undefined)	?	32µM*	9%	.	-5%	-2
CCO/C(C)=C1\C(=O)Nc2ccccc21	7%	50µM*	40%	-13	-8%	4
CC(C)C(=O)Nc1nnc2n1CCS2	2%	?	3%[57 µM]	.	32µM*	.
